# Measured values published in PubChem BioAssay (Tox21).
# Values without a mark were called inactive. Inconclusive results are not listed. A call without a number means that no potency is given here. Calls of active or inactive are those of the source. Unless noted, the call rests on the fitted dose curve; in most records, active means well fitted curve in the direction sought with a large enough effect in the repeat runs; inconclusive means weak or mixed curves; inactive means no such curve, though single readings can be large; an effect the other way counts as inactive or inconclusive.
# Key:
# [1] = target: Thyrotropin receptor (Homo sapiens) (UniProt P16473); assay: qHTS assay to identify small molecule agonists of the thyroid stimulating hormone receptor (TSHR) signaling pathway (AID 1224843; calls by dose curve; further: nearly all actives have a fitted effect of over 45% in size; further: potency means the concentration at half of the fitted maximal effect)
# Thyrotropin receptor (Homo sapiens), sequence (P16473 whole entry, looked up): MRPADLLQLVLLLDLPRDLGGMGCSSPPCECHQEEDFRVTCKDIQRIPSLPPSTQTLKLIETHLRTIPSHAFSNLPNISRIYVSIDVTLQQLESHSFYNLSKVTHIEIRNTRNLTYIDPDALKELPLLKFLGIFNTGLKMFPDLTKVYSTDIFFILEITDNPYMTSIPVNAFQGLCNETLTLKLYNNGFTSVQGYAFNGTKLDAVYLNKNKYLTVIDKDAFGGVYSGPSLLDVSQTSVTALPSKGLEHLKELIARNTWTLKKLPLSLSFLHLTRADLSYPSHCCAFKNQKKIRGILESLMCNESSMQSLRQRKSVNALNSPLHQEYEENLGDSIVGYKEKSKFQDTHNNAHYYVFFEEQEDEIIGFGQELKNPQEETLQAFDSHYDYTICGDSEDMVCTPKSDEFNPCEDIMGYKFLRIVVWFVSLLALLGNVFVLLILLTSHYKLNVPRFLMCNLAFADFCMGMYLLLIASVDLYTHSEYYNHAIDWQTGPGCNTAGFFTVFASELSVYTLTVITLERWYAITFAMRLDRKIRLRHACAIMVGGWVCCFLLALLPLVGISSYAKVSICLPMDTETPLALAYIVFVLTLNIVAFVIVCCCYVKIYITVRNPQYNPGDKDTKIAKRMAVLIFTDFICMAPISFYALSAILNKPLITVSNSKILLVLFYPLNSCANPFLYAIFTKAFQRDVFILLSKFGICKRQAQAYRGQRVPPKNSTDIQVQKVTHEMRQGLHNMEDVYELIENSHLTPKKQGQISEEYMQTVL
# How it was run: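 Screening of the Tox21 10K collection used HEK293 cells engineered with TSHR at 800 cells per well. After a 30-min room-temperature compound exposure, HTRF cAMP reagents were added and fluorescence recorded 1 h later.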
# [2] = qHTS assay to identify small molecule agonists of the hypoxia (HIF-1) signaling pathway - cell viability counter screen (AID 1224844; calls by dose curve; further: nearly all actives have a fitted effect of over 50% in size)
# How it was run: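 Cells (HRE-bla ME-180, 2,000 per well) sat 5 hrs at 37C, got compound for 17 hrs, were read for CCF4-AM FRET, and were finally lysed with CellTiter-Glo for a 30 min room-temperature luminescence read.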
# [3] = qHTS assay to identify small molecule agonists of H2AX (AID 1224845; active means well fitted activation curve with a large enough effect in the signal ratio in the repeat runs, not every such curve was filed as active; the % refers to the signal ratio)
# How it was run: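 Phospho-H2AX Ser139 measured by HTRF (ex 320 nm; em 665 and 620 nm) after 24 hr antibody incubation. Compounds, 15 concentrations, 0.76% DMSO, were applied to CHO-K1 cells for 3hr at 37C before lysis.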
# [4] = qHTS assay to identify small molecule agonists of the hypoxia (HIF-1) signaling pathway (AID 1224846; active means well fitted activation curve with a large enough effect in the signal ratio in the repeat runs, not every such curve was filed as active; the % refers to the signal ratio)
# How it was run: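 A low-serum medium (0.5% dialyzed FBS) holding 2,000 HRE-bla ME-180 cells per well is preincubated for 5 hrs, dosed with compounds by pintool, and kept a further 17 hrs at 37C, 5% CO2 before CCF4-AM FRET detection of beta-lactamase.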
# [5] = qHTS assay to identify small molecule agonists of H2AX - cell viability counter screen (AID 1224847; calls by dose curve;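 further: wild-type CHO-K1 cells; top concentration of the series differs between compounds; nearly all actives have a fitted effect of over 30% in size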)
# How it was run: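 For this counter screen, overnight-attached CHO-K1 cells received test compounds (15 concentrations, 0.76% DMSO final); 3 hr later at 37C, CellTiter-Glo reagent was added and luminescence recorded after 30 min at room temperature.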
# [6] = qHTS RealTime-Glo MT Cell Viability Assay in HepG2 cells - 24 hour (AID 1224867); further: nearly all actives have a fitted effect of over 50% in size
# How it was run: (§1)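 Cells + NanoLuc/prosubstrate dispensed (600 cells/well) → 5 h at 37 C/5% CO2 → compounds in DMSO transferred → 40 h incubation at 37 C, luminescence read at 0, 8, 16, 24, 32, 40 h.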
# [7] = qHTS RealTime-Glo MT Cell Viability Assay in HEK293 cells - 32 hour (AID 1224868); further: top concentration of the series differs between compounds; nearly all actives have a fitted effect of over 50% in size
# How it was run: (§2)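 Tox21 10K qHTS, HEK293, 600 cells/well, RealTime-Glo reagent co-dispensed with cells; 5 h preincubation, compound by pintool, 37 C, luminescence at 0–40 h.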
# [8] = qHTS RealTime-Glo MT Cell Viability Assay in HepG2 cells - 40 hour (AID 1224870); further: nearly all actives have a fitted effect of over 50% in size
# How it was run: (§3)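 Real-time viability: cells seeded at 600 per well together with NanoLuc and cell-permeant prosubstrate, compounds added after 5 h incubation. Luminescence tracked at 0, 8, 16, 24, 32 and 40 h of exposure.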
# [9] = A CellTox Green Cytotoxicity Assay to monitor cytotoxicity in HEK293 cells - 40 hour (AID 1224871); further: nearly all actives have a fitted effect of over 45% in size
# How it was run: (§4)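 Fluorescence intensity, read at 0, 8, 16, 24, 32 and 40 h of compound treatment, reflected dye binding to DNA of dead HEK293 cells; compounds (23 nL, DMSO) were added 5 h after plating cells with reagent.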
# [10] = qHTS RealTime-Glo MT Cell Viability Assay in HEK293 cells - 16 hour (AID 1224872)
# How it was run: as §2
# [11] = qHTS RealTime-Glo MT Cell Viability Assay in HepG2 cells - 8 hour (AID 1224873); further: nearly all actives have a fitted effect of over 55% in size
# How it was run: as §3
# [12] = qHTS RealTime-Glo MT Cell Viability Assay in HEK293 cells - 40 hour (AID 1224874); settings: RealTime-Glo luminescence, hits give low values; further: nearly all actives have a fitted effect of over 50% in size
# How it was run: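 Viable HEK293 cells reduce a cell-permeant prosubstrate; the product diffuses out and is consumed by NanoLuc in the medium to give light. Compounds went in after a 5 h incubation and plates were read over the treatment course.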
# [13] = A CellTox Green Cytotoxicity Assay to monitor cytotoxicity in HEK293 cells - 24 hour (AID 1224875); further: series mostly up to about 77 µM; nearly all actives have a fitted effect of over 45% in size
# How it was run: as §4
# [14] = A CellTox Green Cytotoxicity Assay to monitor cytotoxicity in HepG2 cells - 16 hour (AID 1224876); further: nearly all actives have a fitted effect of over 45% in size; further: potency means the concentration at half of the fitted maximal effect
# How it was run: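 Using 1536-well format, dye-containing HepG2 suspension was seeded, allowed 5 h at 37 C/5% CO2, dosed by pintool with compounds, positive and negative controls, and imaged for fluorescence across 40 h.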
# [15] = qHTS RealTime-Glo MT Cell Viability Assay in HepG2 cells - 32 hour (AID 1224877); further: nearly all actives have a fitted effect of over 55% in size
# How it was run: as §1
# [16] = A CellTox Green Cytotoxicity Assay to monitor cytotoxicity in HEK293 cells - 0 hour (AID 1224869); further: nearly all actives have a fitted effect of over 50% in size
# How it was run: as §4
Structure (SMILES),Potency [1],outcome [2],outcome [3],outcome [4],outcome [5],outcome [6],outcome [7],outcome [8],Potency [9],outcome [10],outcome [11],max response [12],Potency [13],Potency [14],outcome [15],outcome [16]
CCCCCC(=O)CC,inactive,inactive,inactive,inactive,inactive,inactive,inactive,inactive,inactive,inactive,inactive,19.7%,inactive,inactive,inactive,
CC(=O)c1ccc(O)c(C(N)=O)c1,inactive,inactive,inactive,inactive,inactive,inactive,inactive,inactive,,inactive,inactive,2.03%,inactive,inactive,inactive,inactive
Cc1ccc2ccccc2n1,inactive,inactive,inactive,inactive,inactive,inactive,inactive,inactive,inactive,,inactive,18.8%,inactive,0.138 µM (active),inactive,inactive
Cc1cc(N)no1,inactive,inactive,inactive,inactive,inactive,inactive,inactive,inactive,,,inactive,13.5%,,inactive,inactive,inactive
CCCCS,inactive,inactive,inactive,inactive,inactive,inactive,inactive,inactive,,inactive,inactive,0.118%,,inactive,inactive,inactive
CC(C)(C)c1ccc(C(=O)CCCCl)cc1,inactive,inactive,inactive,inactive,inactive,inactive,,inactive,inactive,inactive,inactive,-1.09%,inactive,inactive,inactive,inactive
CCCCC(CC)CCC(CC(C)C)OS(=O)(=O)O (configuration not stated),inactive,inactive,inactive,inactive,inactive,inactive,inactive,inactive,inactive,inactive,inactive,-2.38%,inactive,inactive,inactive,
C/C=C/C(=O)CCCC,inactive,inactive,inactive,inactive,inactive,inactive,inactive,inactive,inactive,inactive,inactive,0.74%,inactive,inactive,inactive,
Cc1cccc(N)n1,inactive,inactive,inactive,inactive,inactive,inactive,inactive,inactive,,inactive,inactive,-4.06%,,inactive,inactive,inactive
COC(=O)c1ccc(NC(C)=O)cc1OC,inactive,inactive,inactive,inactive,inactive,inactive,,inactive,inactive,inactive,inactive,3.94%,inactive,inactive,inactive,inactive
CCCC(=O)CC,inactive,inactive,inactive,inactive,inactive,inactive,,inactive,inactive,,inactive,11.6%,,inactive,inactive,inactive
NCC1CCC(C(=O)Oc2ccc(CCC(=O)O)cc2)CC1 (configuration not stated),inactive,inactive,inactive,inactive,inactive,inactive,,inactive,inactive,inactive,inactive,8.81%,inactive,inactive,inactive,inactive
O=c1c(O)c(O)c1=O,27.3 µM (active),inactive,inactive,inactive,inactive,inactive,inactive,inactive,inactive,,inactive,-0.875%,,inactive,inactive,inactive
c1coc(Cn2cccc2)c1,inactive,inactive,inactive,inactive,inactive,inactive,inactive,inactive,,inactive,inactive,2.22%,inactive,inactive,inactive,inactive
C[C@@H]1CCC[C@H](C)N1CCCC(O)(c1ccccc1)c1ccccn1 (some centres not stated),inactive,inactive,inactive,inactive,inactive,inactive,inactive,inactive,inactive,inactive,inactive,,inactive,inactive,inactive,
